Measured values as given in the supplement of paper PMC8975748.
Structures can show the parent of a compound that is named as a salt. ± gives the standard deviation of the averaged measurements.

Tests used:
[1] = system: Saccharomyces cerevisiae BY4741 SeMeCo community; assay: mean cell size (pixel area) (pixels); higher = larger cells; conditions: 10 µM; 24 h; SM minimal medium
In short: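 Yeast cells were fixed with paraformaldehyde, imaged by automated confocal microscopy and analysed in Harmony to obtain mean cell pixel area per well. They came from a four-plasmid fluorescent Saccharomyces cerevisiae BY4741 community, each plasmid complementing one auxotrophy and carrying a fluorescent marker. Before imaging, 70 µl of culture at OD600 = 0.3 was incubated for 24 h in SM medium in 384-well plates predosed acoustically with drug (final 10 µM). Values are means of 3 replicates. Same SeMeCo high-content imaging drug screen: Selleck FDA-approved drugs at 10 µM, 24 h in SM medium, 384-well plates, 3 replicates.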

[2] = system: Saccharomyces cerevisiae BY4741 SeMeCo community; assay: z-score of prototroph abundance vs DMSO median; higher = larger share of this subpopulation than in DMSO controls; conditions: 10 µM; 24 h; SM minimal medium; subpopulation (auxotrophy): Prototroph
In short: (§1)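 Scoring was based on each subpopulation's abundance, expressed as a z-score against the vehicle-well median. A Saccharomyces cerevisiae BY4741 community with four plasmids, each restoring one auxotrophy and encoding a distinct fluorescent protein, was pre-grown overnight to OD600 1.0, diluted to 0.3, and added at 70 µl to 384-well plates acoustically predosed with library drugs (10 µM final). It then grew 24 h in minimal SM medium before paraformaldehyde fixation and automated confocal microscopy, with single-auxotroph fluorescent strains setting thresholds and autofluorescence correction.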

[3] = system: Saccharomyces cerevisiae BY4741 SeMeCo community; assay: z-score of subpopulation abundance vs DMSO median, subpopulation auxotrophic for L; higher = larger share of this subpopulation than in DMSO controls; conditions: 10 µM; 24 h; SM minimal medium; subpopulation (auxotrophy): L
In short: as §1

[4] = system: Saccharomyces cerevisiae BY4741 SeMeCo community; assay: z-score of subpopulation abundance vs DMSO median, subpopulation auxotrophic for U; higher = larger share of this subpopulation than in DMSO controls; conditions: 10 µM; 24 h; SM minimal medium; subpopulation (auxotrophy): U
In short: as §1

[5] = system: Saccharomyces cerevisiae BY4741 SeMeCo community; assay: z-score of subpopulation abundance vs DMSO median, subpopulation auxotrophic for H; higher = larger share of this subpopulation than in DMSO controls; conditions: 10 µM; 24 h; SM minimal medium; subpopulation (auxotrophy): H
In short: as §1

[6] = system: Saccharomyces cerevisiae BY4741 SeMeCo community; assay: z-score of subpopulation abundance vs DMSO median, subpopulation auxotrophic for LU; higher = larger share of this subpopulation than in DMSO controls; conditions: 10 µM; 24 h; SM minimal medium; subpopulation (auxotrophy): LU
In short: as §1

[7] = system: Saccharomyces cerevisiae BY4741 SeMeCo community; assay: z-score of subpopulation abundance vs DMSO median, subpopulation auxotrophic for LM; higher = larger share of this subpopulation than in DMSO controls; conditions: 10 µM; 24 h; SM minimal medium; subpopulation (auxotrophy): LM
In short: as §1

[8] = system: Saccharomyces cerevisiae BY4741 SeMeCo community; assay: z-score of subpopulation abundance vs DMSO median, subpopulation auxotrophic for HU; higher = larger share of this subpopulation than in DMSO controls; conditions: 10 µM; 24 h; SM minimal medium; subpopulation (auxotrophy): HU
In short: as §1

[9] = system: Saccharomyces cerevisiae BY4741 SeMeCo community; assay: z-score of subpopulation abundance vs DMSO median, subpopulation auxotrophic for UM; higher = larger share of this subpopulation than in DMSO controls; conditions: 10 µM; 24 h; SM minimal medium; subpopulation (auxotrophy): UM
In short: as §1

[10] = system: Saccharomyces cerevisiae BY4741 SeMeCo community; assay: z-score of subpopulation abundance vs DMSO median, subpopulation auxotrophic for HL; higher = larger share of this subpopulation than in DMSO controls; conditions: 10 µM; 24 h; SM minimal medium; subpopulation (auxotrophy): HL
In short: as §1

[11] = system: Saccharomyces cerevisiae BY4741 SeMeCo community; assay: z-score of subpopulation abundance vs DMSO median, subpopulation auxotrophic for HLU; higher = larger share of this subpopulation than in DMSO controls; conditions: 10 µM; 24 h; SM minimal medium; subpopulation (auxotrophy): HLU
In short: as §1

[12] = system: Saccharomyces cerevisiae BY4741 SeMeCo community; assay: z-score of subpopulation abundance vs DMSO median, subpopulation auxotrophic for HLM; higher = larger share of this subpopulation than in DMSO controls; conditions: 10 µM; 24 h; SM minimal medium; subpopulation (auxotrophy): HLM
In short: as §1

[13] = system: Saccharomyces cerevisiae BY4741 SeMeCo community; assay: z-score of subpopulation abundance vs DMSO median, subpopulation auxotrophic for HUM; higher = larger share of this subpopulation than in DMSO controls; conditions: 10 µM; 24 h; SM minimal medium; subpopulation (auxotrophy): HUM
In short: as §1

[14] = system: Saccharomyces cerevisiae BY4741 SeMeCo community; assay: z-score of subpopulation abundance vs DMSO median, subpopulation auxotrophic for LUM; higher = larger share of this subpopulation than in DMSO controls; conditions: 10 µM; 24 h; SM minimal medium; subpopulation (auxotrophy): LUM
In short: as §1

[15] = system: Saccharomyces cerevisiae BY4741 SeMeCo community; assay: z-score of subpopulation abundance vs DMSO median, subpopulation auxotrophic for HLUM; higher = larger share of this subpopulation than in DMSO controls; conditions: 10 µM; 24 h; SM minimal medium; subpopulation (auxotrophy): HLUM
In short: as §1

[16] = system: Saccharomyces cerevisiae BY4741 SeMeCo community; assay: z-score of subpopulation abundance vs DMSO median, subpopulation auxotrophic for HM; higher = larger share of this subpopulation than in DMSO controls; conditions: 10 µM; 24 h; SM minimal medium; subpopulation (auxotrophy): HM
In short: as §1

| Compound | mean cell size [1] | z-score of prototroph abundance [2] | z-score of subpopulation abundance [3] | z-score of subpopulation abundance [4] | z-score of subpopulation abundance [5] | z-score of subpopulation abundance [6] | z-score of subpopulation abundance [7] | z-score of subpopulation abundance [8] | z-score of subpopulation abundance [9] | z-score of subpopulation abundance [10] | z-score of subpopulation abundance [11] | z-score of subpopulation abundance [12] | z-score of subpopulation abundance [13] | z-score of subpopulation abundance [14] | z-score of subpopulation abundance [15] | z-score of subpopulation abundance [16] |
| --- | --- | --- | --- | --- | --- | --- | --- | --- | --- | --- | --- | --- | --- | --- | --- | --- |
| CC(C(=O)O)c1ccc2c(c1)Cc1cccnc1O2 (configuration not stated) [Pranoprofen] | 12.56 ± 0.067 | 0.32 | -0.28 | 0.43 | -0.08 | -0.35 | -0.7 | 0.43 | -0.93 | -0.22 | -0.3 | 0.61 | 0.27 | -0.12 | -0.06 |  |
| O=C(CCCN1CCN(c2ccccn2)CC1)c1ccc(F)cc1 [Azaperone] | 12.29 ± 0.072 |  | 0.29 | 0.07 |  | 0.24 | 0.61 | 0.16 | 0.85 | -0.42 | -0.03 | -0.5 | 1.31 | 0.38 |  | -0.63 |
| O=C1OC(CN2CCOCC2)CN1/N=C/c1ccc([N+](=O)[O-])o1 (configuration not stated) [Furaltadone HCl] | 12.75 ± 0.12 | 0.34 | -0.94 | 0.25 |  | -0.14 |  | -0.63 | 0.47 | -0.67 | -0.79 | -0.4 | -0.1 | -0.33 | -0.39 | 0.11 |
| C#C[C@]1(O)CC[C@H]2[C@@H]3CCC4=CCCC[C@@H]4[C@H]3CC[C@@]21C [Lynestrenol] |  | 0.17 | -0.78 | 1.07 | 0.16 | -0.82 | -0.94 | 0.4 | 0.5 | -0.15 | -0.88 | -0.46 | 0.15 | -0.41 | -0.6 | -0.19 |
| COc1cccc(CCc2ccccc2OCC(CN(C)C)OC(=O)CCC(=O)O)c1 (configuration not stated) [Sarpogrelate hydrochloride] | 12.3 ± 0.35 |  | -0.31 | -0.21 | -0.59 | -0.09 |  |  |  | -0.5 | -0.99 | -0.89 | -0.04 |  | -0.48 | -0.54 |
| CCn1cc(C(=O)O)c(=O)c2cnc(N3CCNCC3)nc21 [Pipemidic acid] | 12 ± 0.14 |  | -0.32 | 0.77 | -1.07 | 0.45 | 0.15 | -0.06 | 0.86 | 0.01 | -0.49 | -0.37 | 0.55 | 0.73 |  | 0.81 |
